# Source: PMC5540273 (PLoS ONE, 2017)
# Like-named read-outs stand apart in the source and are kept apart here.
# Key:
# Settings in all cases: n = 1
# ROCK1 = system: ROCK1
# ROCK2 = system: ROCK2
# ROS1 = system: ROS1
# [1] = system: RPS6KA4(Kin.Dom.1-N-terminal)
# [2] = system: RPS6KA4(Kin.Dom.2-C-terminal)
# [3] = system: RPS6KA5(Kin.Dom.1-N-terminal)
# [4] = system: RPS6KA5(Kin.Dom.2-C-terminal)
# [5] = system: T1, RSK1(Kin.Dom.1-N-terminal)
# T1 construct: gene RPS6KA1
# [6] = system: T2, RSK1(Kin.Dom.2-C-terminal)
# T2 construct: gene RPS6KA1
# [7] = system: T3, RSK2(Kin.Dom.1-N-terminal)
# T3 construct: gene RPS6KA3
# [8] = system: T4, RSK2(Kin.Dom.2-C-terminal)
# T4 construct: gene RPS6KA3
# [9] = system: T5, RSK3(Kin.Dom.1-N-terminal)
# T5 construct: gene RPS6KA2
# [10] = system: T6, RSK3(Kin.Dom.2-C-terminal)
# T6 construct: gene RPS6KA2
# [11] = system: T7, RSK4(Kin.Dom.1-N-terminal)
# T7 construct: gene RPS6KA6
# [12] = system: T8, RSK4(Kin.Dom.2-C-terminal)
# T8 construct: gene RPS6KA6
# S6K1 = system: S6K1
# SBK1 = system: SBK1
# SGK2 = system: SGK2
# SGK3 = system: SGK3
# SGK = system: SGK
# [13] = concentration: 1 μM, replicates: in singlicate
# 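Further: KINOMEscan kinase panel screen.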
compound,measurement,setting,value
NC(=O)c1nnc2ccccc2c1N,%Inh,ROCK1; [13],0%
same,%Inh,ROCK2; [13],7%
same,%Inh,ROS1; [13],0%
same,%Inh,[1]; [13],21%
same,%Inh,[2]; [13],30%
same,%Inh,[3]; [13],6%
same,%Inh,[4]; [13],21%
same,%Inh,[5]; [13],31%
same,%Inh,[6]; [13],0%
same,%Inh,[7]; [13],33%
same,%Inh,[8]; [13],13%
same,%Inh,[9]; [13],19%
same,%Inh,[10]; [13],0%
same,%Inh,[11]; [13],33%
same,%Inh,[12]; [13],44%
same,%Inh,S6K1; [13],14%
same,%Inh,SBK1; [13],1%
same,%Inh,SGK2; [13],13%
same,%Inh,SGK3; [13],44%
same,%Inh,SGK; [13],0%
COc1ccccc1CNC(=O)c1cc(C(=O)c2ccccc2C)c[nH]1 [GSK364507],%Inh,ROCK1; [13],12%
same,%Inh,ROCK2; [13],10%
same,%Inh,ROS1; [13],0%
same,%Inh,[1]; [13],5%
same,%Inh,[2]; [13],0%
same,%Inh,[3]; [13],5%
same,%Inh,[4]; [13],21%
same,%Inh,[5]; [13],25%
same,%Inh,[6]; [13],0%
same,%Inh,[7]; [13],4%
same,%Inh,[8]; [13],0%
same,%Inh,[9]; [13],4%
same,%Inh,[10]; [13],0%
same,%Inh,[11]; [13],0%
same,%Inh,[12]; [13],0%
same,%Inh,S6K1; [13],11%
same,%Inh,SBK1; [13],16%
same,%Inh,SGK2; [13],1%
same,%Inh,SGK3; [13],0%
same,%Inh,SGK; [13],0%
CN(C)CCN(C)C(=O)c1cc(-c2ccncc2)c(-c2ccc(Cl)c(O)c2)o1.Cl.Cl [SB-710397],%Inh,ROCK1; [13],26%
same,%Inh,ROCK2; [13],17%
same,%Inh,ROS1; [13],0%
same,%Inh,[1]; [13],13%
same,%Inh,[2]; [13],0%
same,%Inh,[3]; [13],10%
same,%Inh,[4]; [13],2%
same,%Inh,[5]; [13],25%
same,%Inh,[6]; [13],25%
same,%Inh,[7]; [13],8%
same,%Inh,[8]; [13],29%
same,%Inh,[9]; [13],8%
same,%Inh,[10]; [13],0%
same,%Inh,[11]; [13],0%
same,%Inh,[12]; [13],76%
same,%Inh,S6K1; [13],15%
same,%Inh,SBK1; [13],23%
same,%Inh,SGK2; [13],9%
same,%Inh,SGK3; [13],0%
same,%Inh,SGK; [13],0%
COc1cc(Nc2nccc(N3CCC(NC(=O)Nc4cc(C)ccc4C)C3)n2)cc(OC)c1OC (centres unmarked) [GSK1379762],%Inh,ROCK1; [13],12%
same,%Inh,ROCK2; [13],2%
same,%Inh,ROS1; [13],42%
same,%Inh,[1]; [13],8%
same,%Inh,[2]; [13],0%
same,%Inh,[3]; [13],22%
same,%Inh,[4]; [13],2%
same,%Inh,[5]; [13],2%
same,%Inh,[6]; [13],0%
same,%Inh,[7]; [13],0%
same,%Inh,[8]; [13],2%
same,%Inh,[9]; [13],9%
same,%Inh,[10]; [13],0%
same,%Inh,[11]; [13],0%
same,%Inh,[12]; [13],14%
same,%Inh,S6K1; [13],3%
same,%Inh,SBK1; [13],6%
same,%Inh,SGK2; [13],12%
same,%Inh,SGK3; [13],0%
same,%Inh,SGK; [13],0%
COC(=O)c1c(-c2ccccc2)c2cc(C(=O)O)ccc2c(=O)n1Cc1ccccc1,%Inh,ROCK1; [13],10%
same,%Inh,ROCK2; [13],0%
same,%Inh,ROS1; [13],0%
same,%Inh,[1]; [13],0%
same,%Inh,[2]; [13],6%
same,%Inh,[3]; [13],11%
same,%Inh,[4]; [13],0%
same,%Inh,[5]; [13],0%
same,%Inh,[6]; [13],18%
same,%Inh,[7]; [13],0%
same,%Inh,[8]; [13],0%
same,%Inh,[9]; [13],0%
same,%Inh,[10]; [13],0%
same,%Inh,[11]; [13],0%
same,%Inh,[12]; [13],5%
same,%Inh,S6K1; [13],0%
same,%Inh,SBK1; [13],0%
same,%Inh,SGK2; [13],25%
same,%Inh,SGK3; [13],5%
same,%Inh,SGK; [13],23%
Cc1ccc(NC(=O)Nc2cccc(C(F)(F)F)c2)cc1 [GSK955403],%Inh,ROCK1; 1 µM,0%
same,%Inh,ROCK2; 1 µM,0%
same,%Inh,ROS1; 1 µM,0%
same,%Inh,[1]; 1 µM,0%
same,%Inh,[2]; 1 µM,1%
same,%Inh,[3]; 1 µM,3%
same,%Inh,[4]; 1 µM,6%
same,%Inh,[5]; 1 µM,1%
same,%Inh,[6]; 1 µM,6%
same,%Inh,[7]; 1 µM,0%
same,%Inh,[8]; 1 µM,0%
same,%Inh,[9]; 1 µM,7%
same,%Inh,[10]; 1 µM,27%
same,%Inh,[11]; 1 µM,0%
same,%Inh,[12]; 1 µM,23%
same,%Inh,S6K1; 1 µM,2%
same,%Inh,SBK1; 1 µM,0%
same,%Inh,SGK2; 1 µM,7%
same,%Inh,SGK3; 1 µM,0%
same,%Inh,SGK; 1 µM,22%
CS(=O)(=O)c1ccc(-c2c(-c3ncn[nH]3)sc(N3CCOCC3)c2C#N)cc1,%Inh,ROCK1; [13],0%
same,%Inh,ROCK2; [13],15%
same,%Inh,ROS1; [13],14%
same,%Inh,[1]; [13],4%
same,%Inh,[2]; [13],0%
same,%Inh,[3]; [13],0%
same,%Inh,[4]; [13],0%
same,%Inh,[5]; [13],16%
same,%Inh,[6]; [13],14%
same,%Inh,[7]; [13],4%
same,%Inh,[8]; [13],0%
same,%Inh,[9]; [13],0%
same,%Inh,[10]; [13],98%
same,%Inh,[11]; [13],0%
same,%Inh,[12]; [13],100%
same,%Inh,S6K1; [13],10%
same,%Inh,SBK1; [13],0%
same,%Inh,SGK2; [13],0%
same,%Inh,SGK3; [13],24%
same,%Inh,SGK; [13],0%
Cc1cc(-c2ccc3c(c2)CC[C@@H](N[C@@H](C)c2ccccc2)C3)cnc1N.Cl [GW412617],%Inh,ROCK1; [13],7%
same,%Inh,ROCK2; [13],5%
same,%Inh,ROS1; [13],15%
same,%Inh,[1]; [13],16%
same,%Inh,[2]; [13],0%
same,%Inh,[3]; [13],6%
same,%Inh,[4]; [13],0%
same,%Inh,[5]; [13],0%
same,%Inh,[6]; [13],8%
same,%Inh,[7]; [13],4%
same,%Inh,[8]; [13],47%
same,%Inh,[9]; [13],15%
same,%Inh,[10]; [13],0%
same,%Inh,[11]; [13],23%
same,%Inh,[12]; [13],0%
same,%Inh,S6K1; [13],4%
same,%Inh,SBK1; [13],17%
same,%Inh,SGK2; [13],0%
same,%Inh,SGK3; [13],0%
same,%Inh,SGK; [13],2%
Cl.Oc1ccc(-c2nc(-c3ccccc3)[nH]c2-c2ccncc2)cc1 [SB-428218],%Inh,ROCK1; [13],70%
same,%Inh,ROCK2; [13],61%
same,%Inh,ROS1; [13],0%
same,%Inh,[1]; [13],0%
same,%Inh,[2]; [13],0%
same,%Inh,[3]; [13],0%
same,%Inh,[4]; [13],11%
same,%Inh,[5]; [13],30%
same,%Inh,[6]; [13],0%
same,%Inh,[7]; [13],6%
same,%Inh,[8]; [13],0%
same,%Inh,[9]; [13],0%
same,%Inh,[10]; [13],8%
same,%Inh,[11]; [13],0%
same,%Inh,[12]; [13],32%
same,%Inh,S6K1; [13],14%
same,%Inh,SBK1; [13],0%
same,%Inh,SGK2; [13],0%
same,%Inh,SGK3; [13],0%
same,%Inh,SGK; [13],7%
COc1cccc(-c2cc(-c3c[nH]nc3-c3ccccn3)ccn2)c1 [GW680338],%Inh,ROCK1; [13],0%
same,%Inh,ROCK2; [13],0%
same,%Inh,ROS1; [13],0%
same,%Inh,[1]; [13],18%
same,%Inh,[2]; [13],0%
same,%Inh,[3]; [13],0%
same,%Inh,[4]; [13],7%
same,%Inh,[5]; [13],0%
same,%Inh,[6]; [13],9%
same,%Inh,[7]; [13],0%
same,%Inh,[8]; [13],33%
same,%Inh,[9]; [13],0%
same,%Inh,[10]; [13],0%
same,%Inh,[11]; [13],0%
same,%Inh,[12]; [13],48%
same,%Inh,S6K1; [13],6%
same,%Inh,SBK1; [13],15%
same,%Inh,SGK2; [13],4%
same,%Inh,SGK3; [13],7%
same,%Inh,SGK; [13],7%
